Data on eight compounds can be found in PubChem BioAssay (NCATS).

Records with an inconclusive call do not appear. Activity calls are given as the source filed them. Calls follow the shape of the dose curve; as a rule, active = well fitted curve in the direction sought with a large enough effect; inconclusive = small, poorly fitted or top-dose-only effect, or another doubt; inactive = no such curve, though single readings can be large; an effect the other way counts as inactive or inconclusive.

Assay [1] is described as follows: qHTS of pediatric cancer cell lines to identify multiple opportunities for drug repurposing: Primary screen for NB-EBc1 cells (AID 1347095). Also: potency is read from the fitted curve at half-maximal effect. The essentials: (§1)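 CRCs from 8- or 11-point titrations (lowest final 0.59 nM NPC, 0.78 nM MIPE). Cell viability: CellTiter-Glo after 48 h incubation, 15 min room-temperature development, luminescence imaging.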
On the technique in general: qHTS replaces the single test concentration by a dilution series.

A short description of assay [2]: qHTS of pediatric cancer cell lines to identify multiple opportunities for drug repurposing: Primary screen for Saos-2 cells (AID 1347097). Also: nearly all actives have a fitted effect of over 40% in size. Also: potency is read from the fitted curve at half-maximal effect. The gist of the method:
as §1

The nature of assay [3]: qHTS of pediatric cancer cell lines to identify multiple opportunities for drug repurposing: Primary screen for SK-N-SH cells (AID 1347098). Also: nearly all actives have a fitted effect of over 65% in size. Also: potency is read from the fitted curve at half-maximal effect. The gist of the method:
(§2)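 Cells (500-1,000/well) rested 5 h, then received compounds for 48 h; metabolically active cells were measured by CellTiter-Glo luminescence. Final concentrations spanned up to 46 µM (MIPE, 11-point) or 0.59 nM-46 µM (NPC, 8-point) in primary screens, 11-point in follow-ups.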

Assay [4] is described as follows: qHTS of pediatric cancer cell lines to identify multiple opportunities for drug repurposing: Primary screen for NB1643 cells (AID 1347099). Also: potency is read from the fitted curve at half-maximal effect; nearly all actives have a fitted effect of over 50% in size. The essentials: as §1
Assay [5] can be described thus: qHTS of pediatric cancer cell lines to identify multiple opportunities for drug repurposing: Primary screen for LAN-5 cells (AID 1347100). Also: potency is read from the fitted curve at half-maximal effect. The gist of the method: as §2
Assay [6] can be described thus: qHTS of pediatric cancer cell lines to identify multiple opportunities for drug repurposing: Primary screen for BT-12 cells (AID 1347101). Also: potency is read from the fitted curve at half-maximal effect; nearly all actives have a fitted effect of over 25% in size. The gist of the method: as §2
Assay [7] can be described thus: qHTS of pediatric cancer cell lines to identify multiple opportunities for drug repurposing: Primary screen for Rh18 cells (AID 1347102). Also: nearly all actives have a fitted effect of over 65% in size. Also: potency is read from the fitted curve at half-maximal effect. The gist of the method:
as §2

Assay [8] in a line: qHTS of pediatric cancer cell lines to identify multiple opportunities for drug repurposing: Primary screen for OHS-50 cells (AID 1347103). Also: potency is read from the fitted curve at half-maximal effect; nearly all actives have a fitted effect of over 40% in size. The essentials: as §2
Assay [9] is described as follows: qHTS of pediatric cancer cell lines to identify multiple opportunities for drug repurposing: Primary screen for RD cells (AID 1347104). Also: potency is read from the fitted curve at half-maximal effect; nearly all actives have a fitted effect of over 55% in size. The essentials: as §1
Assay [10] can be described thus: qHTS of pediatric cancer cell lines to identify multiple opportunities for drug repurposing: Primary screen for MG 63 (6-TG R) cells (AID 1347105). Also: nearly all actives have a fitted effect of over 50% in size. Also: potency is read from the fitted curve at half-maximal effect. The gist of the method:
as §1

Assay [11] is described as follows: qHTS of pediatric cancer cell lines to identify multiple opportunities for drug repurposing: Primary screen for control Hh wild type fibroblast cells (AID 1347106). Also: nearly all actives have a fitted effect of over 55% in size. Also: potency is read from the fitted curve at half-maximal effect. The essentials: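 Cells (500-1,000/well) in growth media were settled 5 h at 37 degrees C, then given compounds for 48 h. Viability was read as CellTiter-Glo luminescence. Primary runs used MIPE at 11 points (0.78 nM-46 µM) and NPC at 8 points (0.59 nM-46 µM); follow-ups used 11 points.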

The nature of assay [12]: qHTS of pediatric cancer cell lines to identify multiple opportunities for drug repurposing: Primary screen for Rh30 cells (AID 1347107). Also: nearly all actives have a fitted effect of over 75% in size. Also: potency is read from the fitted curve at half-maximal effect. The essentials: as §2
Assay [13] in a line: qHTS of pediatric cancer cell lines to identify multiple opportunities for drug repurposing: Primary screen for Rh41 cells (AID 1347108). Also: potency is read from the fitted curve at half-maximal effect; nearly all actives have a fitted effect of over 70% in size. The essentials:
as §1

Assay [14] is described as follows: qHTS of pediatric cancer cell lines to identify multiple opportunities for drug repurposing: Confirmatory screen for NB1643 cells (AID 1347109). Also: potency is read from the fitted curve at half-maximal effect; nearly all actives have a fitted effect of over 45% in size. The gist of the method:
as §2

Assay [15] is described as follows: qHTS of pediatric cancer cell lines to identify multiple opportunities for drug repurposing: Confirmatory screen for A673 cells (AID 1347110).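 Also: potency is read from the fitted curve at half-maximal effect; cells exposed to compound for 48 h before the viability read; nearly all actives have a fitted effect of over 65% in size.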 The gist of the method:
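Viability was read as ATP luminescence (CellTiter-Glo) after 48 h of compound exposure at 37 C in A673 cells seeded at 500-1,000/well. Titrations reached 46 uM final, with 11 points in the confirmatory screen. Concentration-response curves were fitted directly.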

Assay [16] can be described thus: qHTS of pediatric cancer cell lines to identify multiple opportunities for drug repurposing: Confirmatory screen for SK-N-MC cells (AID 1347111).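 Also: potency is read from the fitted curve at half-maximal effect; cells exposed to compound for 48 h before the readout; nearly all actives have a fitted effect of over 70% in size.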 The essentials: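 Seed 500-1,000 cells/well; rest 5 h at 37 degrees C. Pin-transfer compounds, 11-point titration. Incubate 48 h. Add CellTiter-Glo, 15 min RT, read luminescence.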
Assay [17] can be described thus: qHTS of pediatric cancer cell lines to identify multiple opportunities for drug repurposing: Confirmatory screen for BT-12 cells (AID 1347112). Also: potency is read from the fitted curve at half-maximal effect; nearly all actives have a fitted effect of over 55% in size. The essentials: as §2
Assay [18] can be described thus: qHTS of pediatric cancer cell lines to identify multiple opportunities for drug repurposing: Confirmatory screen for LAN-5 cells (AID 1347113). Also: potency is read from the fitted curve at half-maximal effect; nearly all actives have a fitted effect of over 65% in size. The gist of the method:
as §2

Assay [19] in a line: qHTS of pediatric cancer cell lines to identify multiple opportunities for drug repurposing: Primary screen for U-2 OS cells (AID 1347096). Also: nearly all actives have a fitted effect of over 50% in size. The essentials: as §2

Consider `C=C1C(=O)O[C@H]2[C@@H]1CCC(C)=CCC[C@@]1(C)O[C@@H]21`, for which the Potency is 5.26 µM (active) in assay [1]; 3.32 µM (active) in assay [2]; 24.1 µM (active) in [3]; 8.33 µM (active) in assay [4]; 7.43 µM (active) in assay [5]; 21.7 µM (active) in assay [6]. The Potency in [7] was 23.5 µM (active); in [8], 4.85 µM (active); in assay [9] it was 18.7 µM (active); in assay [10] it was 9.35 µM (active); in [12], 18.7 µM (active); in [13], 11.8 µM (active). For the same compound, the Potency entry in [11] was “inactive”.
As to `C#C[C@]1(O)CC[C@@H]2[C@@H]3CCc4cc(O)ccc4[C@H]3CC[C@@]21C`, the Potency was 13.2 µM (active) in assay [1]; 18.7 µM (active) in [2]; 24.1 µM (active) in assay [3]; 20.9 µM (active) in [4]; 18.7 µM (active) in assay [9]; 23.5 µM (active) in assay [10]. Moreover, in assay [13], the Potency is 23.5 µM (active). For the same compound, the Potency entry in assay [11] was “inactive”.
`C=CC(=O)Nc1cccc(Nc2nc(NC3CCC(N(C)C)CC3)nc3c2ncn3C(C)C)c1` (centres undefined): the Potency in [1] was 0.166 µM (active); in assay [2], 0.833 µM (active); in [3] it was 0.136 µM (active); in [4], 0.0332 µM (active); in [7] it was 0.418 µM (active); in assay [8] it was 0.0385 µM (active). Further, the Potency was 0.0833 µM (active) in assay [9]; 0.469 µM (active) in assay [10]; 2.35 µM (active) in assay [11]; 0.0209 µM (active) in assay [13]; 0.414 µM (active) in assay [14]; 0.737 µM (active) in [15]. The Potency in assay [16] is 2.61 µM (active); in [17], 1.17 µM (active); in assay [18] it was 0.827 µM (active). In addition, the Potency entry in assay [12] is “inactive”.
Turning to `Oc1cc(-c2nc(-c3ccccc3)[nH]c2-c2ccncc2)ccc1Cl`, the Potency in assay [1] was 3.72 µM (active); in assay [2], 11.8 µM (active); in [3] it was 19.2 µM (active); in [4] it was 18.7 µM (active); in [5] it was 16.6 µM (active); in assay [6], 6.11 µM (active). The Potency in assay [8] is 24.3 µM (active); in assay [9] it was 2.09 µM (active); in [10], 11.8 µM (active); in [16] it was 3.69 µM (active); in assay [17] it was 2.33 µM (active); in assay [18] it was 6.57 µM (active). Further, the Potency result in assay [11] is “inactive”.
On to `CCCCCN=C(N)NN=Cc1c[nH]c2ccc(OC)cc12`, for which the Potency entry in [3], in assay [11] and in [12] was “inactive” throughout. The Potency in [8] is 9.68 µM (active); in [9], 18.7 µM (active).
As to `COc1cc(OC)c(C=CS(=O)(=O)Cc2ccc(OC)c(NCC(=O)O)c2)c(OC)c1`, the Potency is 0.187 µM (active) in [1]; 0.059 µM (active) in assay [2]; 7.64 µM (active) in assay [3]; 0.0372 µM (active) in assay [4]; 0.148 µM (active) in assay [5]; 0.172 µM (active) in assay [8]. The Potency in assay [14] was 0.414 µM (active); in [15] it was 0.369 µM (active); in [16], 0.293 µM (active); in assay [18], 1.17 µM (active). Besides, the Potency entry in assay [7], in assay [10] and in assay [12] was “inactive” throughout.
Take `COc1cc(C=CC(=O)CC(=O)C=Cc2ccc(O)c(OC)c2)ccc1O`: the Potency is 38.2 µM (active) in assay [1]; 30.3 µM (active) in [2]; 12.1 µM (active) in [4]; 9.59 µM (active) in assay [5]; 44.4 µM (active) in assay [6]; 38.2 µM (active) in [7]. In addition, the Potency in [8] is 39.5 µM (active); in assay [13], 30.3 µM (active); in assay [14], 30.2 µM (active); in assay [15], 10.7 µM (active); in assay [16], 15.1 µM (active); in assay [17] it was 38 µM (active). For the same compound, the Potency in assay [18] is 26.9 µM (active).
For `N#Cc1ccc(COC[C@H]2O[C@@H](n3c(NCc4ccc(Cl)c(Cl)c4)nc4c(N)ncnc43)[C@@H](O)[C@@H]2O)cc1`, the Potency entry in assay [19], in assay [2], in assay [10] and in assay [11] was “inactive” each time. Further, the Potency was 19.2 µM (active) in assay [3], 18.7 µM (active) in [4], 16.6 µM (active) in [5] and 6.85 µM (active) in assay [8].
